Screening data deposited in PubChem by several laboratories.
Shown are actives, neighbours in structure and some others; about 12% of the full set was active somewhere.
Arbovirus inh = antivirals against arbovirus infection, primary screen, cell-based, full library, 10K replicate subset. 0.37% of 200,000 active. arbovirus infection cell-based antiviral screen. inhibition, % at 10 µM; in the data active = inhibition above about 30%
CHOP inh = inhibitors of CHOP promoter induction, primary screen, cell-based, unfolded protein response, luciferase reporter; CHO-K1 CHOP-promoter luciferase, tunicamycin-induced, 15-18 h; inhibition, % at 10 µM; 3.8% of 220,000 active; AID 2732, 2010;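 active = compounds that reduced the stress-induced luciferase reporter signal by more than about 70% of percent inhibition, limit read from the data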;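 also: 0% = tunicamycin plus vehicle and 100% = wells without tunicamycin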
Lmaj promast = Leishmania major promastigote growth inhibition, primary screen | inhibition, % at 10 µM | Leishmania major promastigotes, resazurin fluorescence viability | 9% of 200,000 active; in the data active = inhibition above about 50%;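 also: promastigotes grown with compound for 44 hours at 28 °C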
WT yeast gro inh = growth inhibition of WT strain, primary screen, mitochondrial fusion inhibitor project, WT and mutant strains, chemical genetic. AID 1362, 2008. mitochondrial fusion phenotypic screen. inhibition, % at 10 µM. 2.1% of 190,000 active; in the data active = inhibition above about 58%; tested in S. cerevisiae
Lmaj promast 1uM = Leishmania major promastigote growth inhibition, confirmation, 1 µM repeat of primary hits; 13% of 1,100 active; shares compounds with Lmaj promast; AID 1258, 2008; L. major promastigote growth, resazurin fluorescence, 48 h; inhibition, % at 1 µM;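 active = inhibition above about 50% in both repeat tests, limit read from the data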
Active calls of the source: *; x = no result shown.

SMILES | Arbovirus inh | CHOP inh | Lmaj promast | WT yeast gro inh | Lmaj promast 1uM
CCN(CC)S(=O)(=O)c1cc(C(=O)NC2CCCCC2)ccc1C | -2.9 | -18.1 | 4.2 | 5.0 | x
Fc1ccc(Sc2ccccc2CNC2=NCCN2)cc1 | 9.2 | 14.8 | 99.6* | 79.5* | -9.0
COc1ccc(OC)c(S(=O)(=O)Nc2ccc(Oc3ccccc3)cc2)c1 | 1.6 | 61.2 | 66.5* | 63.5* | -10.7
CC(=O)Nc1cccc(C(=O)/C=C/c2cccs2)c1 | 12.2 | -64.5 | 93.1* | 11.8 | -8.2
CCc1cc2c(nc1CC)CCN(CC/C(C)=N/OC[C@H]1O[C@H](c3ccccc3)C=C[C@@H]1Oc1ccc(OC)cc1)C2 | -24.6 | 46.9 | 67.4* | 39.3 | -4.1
CCOc1ccc(N=C(/C(C(=O)C(=O)N2CCOCC2)=C(/O)c2ccccc2)c2ccccc2)cc1 | x | -14.8 | x | x | x
Cc1cccc(CN(CC(=O)N/N=C/c2ccco2)S(=O)(=O)c2ccc(Cl)cc2)c1 | 2.1 | -1.2 | 1.2 | 41.2 | x
Cc1cc(C)cc(OCC(=O)Nc2ccc3c(c2)OCO3)c1 | -15.2 | -10.3 | 61.9* | 8.6 | 16.8
COc1ccc(OC)c(C(c2nnnn2C2CCCC2)N2CCc3ccccc3C2)c1 (centres undefined) | -19.5 | 37.6 | 88.0* | 33.4 | 4.4
COC(=O)c1ccc(CN(Cc2ccc(C(=O)OC)o2)C(C)(C)C)o1 | 1.8 | 8.9 | 97.1* | 0.8 | -11.7
CCOc1ccc(S(=O)(=O)N2Cc3ccccc3CC2C(=O)NCCCn2ccnc2)cc1 (centres undefined) | 4.9 | 34.1 | 98.2* | -6.4 | -7.6
CN1/C(=C/C2CC(=O)N(c3ccc([N+](=O)[O-])cc3)C2=O)C(C)(C)c2ccccc21 (centres undefined) | 6.3 | -0.9 | -0.4 | 12.3 | x
COc1ccc(C2CC(c3ccccc3)=NN2C(=O)COC(=O)c2cnc(Cl)c(Cl)c2)cc1 (centres undefined) | -4.8 | -20.0 | 96.7* | -5.0 | x
COc1ccc(N2C(=O)CC(c3ccc(OC(C)C)cc3)C2=O)cc1 (centres undefined) | 0.9 | 73.1* | -9.9 | -4.9 | x
COCCC(=O)N(Cc1ccc2c(c1)OCO2)C(C(=O)NC1CCCCC1)c1ccncc1 (centres undefined) | -1.1 | -25.6 | -2.6 | 2.4 | x
COc1ccc(NC(=O)Nc2cccc([N+](=O)[O-])c2)cc1Cl | -8.3 | 33.0 | 98.2* | 79.2* | -3.1
NC(=O)c1ncn([C@@H]2O[C@H](CO)[C@@H](O)[C@H]2O)c1O | 2.7 | 4.6 | -7.5 | 28.8 | x
CCCn1c(SCC(=O)Nc2ccc(OC)cc2)nnc1-c1ccncc1 | 17.0 | 10.2 | 1.0 | 1.7 | x
NC(=O)CSc1nc2cc3c(cc2c(=O)n1CCCC(=O)NCc1ccc2c(c1)OCO2)OCO3 | -0.5 | 28.0 | -5.5 | -9.3 | x
C1=CCC(CN2CCN(C3CCCCCC3)CC2)CC1 (centres undefined) | -10.4 | 5.3 | 89.9* | 5.7 | x
Cn1nc([N+](=O)[O-])nc1Oc1ccccc1N | -8.4 | -12.4 | 97.5* | 13.5 | -6.4
CN(C)c1ccc(CNC(=O)C2CCC(CNc3c(N4CCCCC4)c(=O)c3=O)CC2)cc1 (centres undefined) | x | -18.4 | x | x | x
N#C/C(C(=O)NCc1ccccc1)=C1/N=C(NC(=O)c2cccs2)c2ccccc21 | -11.1 | 27.9 | 2.6 | 12.1 | x
CN(C)CCCNC(=O)c1cc2c3ccccc3n(C)c2s1 | -12.8 | -4.7 | 90.7* | -7.2 | x
O=C1OC(Nc2ccc3c(c2)OCO3)c2ccccc21 (centres undefined) | -0.5 | 17.0 | 59.7* | 15.1 | -6.9
SMILES | Arbovirus inh | CHOP inh | Lmaj promast | WT yeast gro inh | Lmaj promast 1uM
COc1cc(C(=O)Nc2nc(C)cc(C)n2)cc(OC)c1OC | x | -13.4 | x | x | x
O=C1C=C(NCCOC23CC4CC(CC(C4)C2)C3)C2(CCCCC2)O1 | -7.7 | 47.0 | 85.9* | 5.2 | 19.7
c1ccc2c(CSCCc3ccncc3)cccc2c1 | 4.7 | 1.0 | 99.3* | 7.0 | 7.7
COc1ccccc1-c1nnc2n1N=C(C(C)(C)C)CS2 | 13.5 | -26.0 | 2.5 | -12.9 | x
C1=CN2CCC1C(c1ccccc1)C2 (centres undefined) | -10.0 | 13.6 | 79.1* | 4.2 | -11.9
N#C/C(=C\Nc1ccc2c(c1)OCCO2)c1nc(-c2ccccc2)cs1 | 4.6 | -16.8 | -4.0 | 8.5 | x
O=C(C1CCCCC1)N1CCN=C1SCc1cccc([N+](=O)[O-])c1 | -8.1 | 33.5 | 17.4 | 15.6 | x
N=C(N)c1ccc(OCCCCCOc2ccc(C(=N)N)cc2)cc1 | -44.5 | 44.4 | 100.4* | 76.0* | 100.4*
